# Assay results: the supplement of paper PMC11219838
# Values without a mark were called inactive.
# Tested on: Caenorhabditis elegans L1 (N2)
# Assay: survival and reproduction score of C. elegans L1 (0: 0-10 living worms, 1: 11-20, 2: 21-50, 3: >50, 4: overgrown) (score 0-4); higher = more worms, less nematicidal, active = 1 or less; extreme values may be limits of the assay
# Conditions: 60 µM; 6 days; temperature: 20 °C
# Outline: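 After compound was pinned to 60 µM final (0.6% v/v DMSO) into wells with roughly 20 synchronized C. elegans N2 L1s and E. coli HB101 in liquid NGM, the sealed 96-well plates were shaken at 200 rpm for 6 days at 20 °C. Under a dissection microscope, survival and reproduction were graded ordinally by living worms per well. A grade of 0 stood for 0–10 worms and 4 for overgrown, starved wells; two biological replicates were averaged.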
row,SMILES,survival and reproduction score
1,Brc1ccc(-c2nc(-c3ccc4c(c3)OCO4)no2)cc1,4
2,O=C(CSc1nnc(-c2ccccc2Cl)o1)c1ccc2c(c1)CCCC2,4
3,Cc1ccc(-c2nnc(SCC(=O)Nc3ccc(Br)c(C)c3C)o2)cc1,4
4,COc1ccc(-c2noc(-c3ccccc3C)n2)cc1,0 (active)
5,COc1ccccc1-c1nnc(SCc2ccccc2C#N)o1,4
6,CCOc1ccccc1-c1nnc(SCC(=O)c2ccccc2)o1,4
7,COc1cccc(-c2nc(-c3ccccc3)no2)c1,1.5
8,Clc1ccccc1OCc1nc(-c2ccccn2)no1,4
9,CCOc1nc(C)ccc1-c1noc(-c2cccc(C)c2)n1,4
10,Cc1cc(C)cc(OCc2nc(-c3ccccc3Cl)no2)c1,4
11,Clc1ccccc1-c1noc(COc2ccc(Br)cc2)n1,4
12,COC(=O)c1ccc(CSc2nnc(-c3ccc(OC)cc3)o2)cc1,4
13,COc1ccccc1-c1noc(-c2ccc(C(C)(C)C)cc2)n1,4
14,O=C(CSc1nnc(-c2ccccc2)o1)N1CCc2ccccc21,4
15,Cc1cc(C)c(C)c(OCc2nc(-c3ccccc3)no2)c1,4
16,COc1ccccc1-c1nnc(SCC(=O)Nc2ccc(F)cc2)o1,4
17,c1ccc(-c2noc(COc3ccc4c(c3)CCCC4)n2)cc1,4
18,COc1ccc(-c2noc(COc3ccc(C4CCCCC4)cc3)n2)cc1,4
19,Cc1cccc(-c2noc(-c3ccc(Cl)cc3)n2)c1,4
